Experimental data as given in PubChem BioAssay AID1159580 (chemical genetic matrix, 2015).
Hit rate of the full screen: of about 5,500 compounds, about 2,000 (36%) were called active. About 18% were inconclusive and are not listed. The list shows a part of the results. Values without a mark were called inactive. No stated cut-off is given here; in the data, active means normalized growth mostly below about 0.91 (no sharp cut-off); inconclusive means no clear call, values can overlap the other calls; inactive means mostly above about 0.92.

Experiment: chemical genetic growth profiling, strain panel (AID 1159580);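 further: tested at 20 µM; growth read once vehicle control cultures reached saturation at 30 °C; 1 = growth at the plate median or of vehicle wells; lower values mean less growth of the strain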
Conditions: S. cerevisiae deletion strains, growth OD

Structure (SMILES): CC(=O)Nc1ccc(/C=C/[N+](=O)[O-])cc1
- normalized growth (locus YAR019C, strain CDC15, hits give low values): 0.977
- normalized growth (locus YBL105C, strain PKC1, hits give low values): 0.972
- normalized growth (locus YBR135W, strain CKS1, hits give low values): 0.976
- normalized growth (locus YBR136W, strain MEC1, hits give low values): 0.964
- normalized growth (locus YBR160W, strain CDC28, hits give low values): 0.98
- normalized growth (locus YDL017W, strain CDC7, hits give low values): 0.98
- normalized growth (locus YDL028C, strain MPS1, hits give low values): 0.973
- normalized growth (locus YDL101C, strain DUN1, hits give low values): 0.994
- normalized growth (locus YDL108W, strain KIN28, hits give low values): 0.972
- normalized growth (locus YDL132W, strain cdc53, hits give low values): 0.975
- normalized growth (locus YDL214C, strain PRR2, hits give low values): 0.857
- normalized growth (locus YDR052C, strain DBF4, hits give low values): 0.98
- normalized growth (locus YDR054C, strain cdc34, hits give low values): 0.974
- normalized growth (locus YDR226W, strain ADK1, hits give low values): 0.975
- normalized growth (locus YDR477W, strain SNF1, hits give low values): 0.809
- normalized growth (locus YER123W, strain YCK3, hits give low values): 0.679
- normalized growth (locus YER133W, strain GLC7, hits give low values): 0.806
- normalized growth (locus YFL009W, strain cdc4, hits give low values): 0.974
- normalized growth (locus YFL029C, strain CAK1, hits give low values): 0.962
- normalized growth (locus YFR003C, strain YPI1, hits give low values): 0.982
- normalized growth (locus YFR019W, strain FAB1, hits give low values): 0.629 (active)
- normalized growth (locus YFR028C, strain CDC14, hits give low values): 0.972
- normalized growth (locus YGR040W, strain KSS1, hits give low values): 0.807
- normalized growth (locus YGR052W, strain FMP48, hits give low values): 0.843
- normalized growth (locus YGR092W, strain DBF2, hits give low values): 0.816
- normalized growth (locus YHR030C, strain SLT2, hits give low values): 0.697 (active)
- normalized growth (locus YHR079C, strain IRE1, hits give low values): 0.809
- normalized growth (locus YHR082C, strain KSP1, hits give low values): 0.804
- normalized growth (locus YHR205W, strain SCH9, hits give low values): 0.723
- normalized growth (locus YIL147C, strain SLN1, hits give low values): 0.97
- normalized growth (locus YJL095W, strain BCK1, hits give low values): 0.78
- normalized growth (locus YJL128C, strain PBS2, hits give low values): 0.969
- normalized growth (locus YJL157C, strain FAR1, hits give low values): 0.844
- normalized growth (locus YJR016C, strain ILV3, hits give low values): 0.981
- normalized growth (locus YJR066W, strain TOR1 (second series), hits give low values): 0.732
- normalized growth (locus YJR066W, strain TOR1, hits give low values): 0.684
- normalized growth (locus YKL048C, strain ELM1, hits give low values): 0.864
- normalized growth (locus YKL067W, strain YNK1, hits give low values): 0.852
- normalized growth (locus YKL101W, strain HSL1, hits give low values): 0.795
- normalized growth (locus YKL193C, strain SDS22, hits give low values): 0.977
- normalized growth (locus YKL203C, strain TOR2, hits give low values): 0.852
- normalized growth (locus YLR113W, strain HOG1, hits give low values): 0.628 (active)
- normalized growth (locus YLR133W, strain CKI1, hits give low values): 0.861
- normalized growth (locus YLR403W, strain SFP1, hits give low values): 0.818
- normalized growth (locus YML070W, strain DAK1, hits give low values): 0.804
- normalized growth (locus YMR001C, strain CDC5, hits give low values): 0.971
- normalized growth (locus YMR205C, strain PFK2 (second series), hits give low values): 0.868
- normalized growth (locus YMR277W, strain FCP1, hits give low values): 0.976
- normalized growth (locus YNL006W, strain LST8, hits give low values): 0.996
- normalized growth (locus YNL020C, strain ARK1, hits give low values): 0.88
- normalized growth (locus YNL161W, strain CBK1, hits give low values): 0.973
- normalized growth (locus YNL183C, strain NPR1, hits give low values): 0.782
- normalized growth (locus YNL207W, strain RIO2, hits give low values): 0.978
- normalized growth (locus YNL222W, strain SSU72, hits give low values): 0.975
- normalized growth (locus YNL307C, strain MCK1 (second series), hits give low values): 0.78
- normalized growth (locus YOL078W, strain AVO1, hits give low values): 0.97
- normalized growth (locus YOL136C, strain PFK27, hits give low values): 0.829
- normalized growth (locus YOR061W, strain CKA2, hits give low values): 0.882
- normalized growth (locus YOR119C, strain RIO1, hits give low values): 0.855
- normalized growth (locus YOR231W, strain MKK1, hits give low values): 0.786
- normalized growth (locus YOR329C, strain SCD5, hits give low values): 0.985
- normalized growth (locus YPL031C, strain PHO85, hits give low values): 0.794
- normalized growth (locus YPL153C, strain RAD53, hits give low values): 0.776
- normalized growth (locus YPL204W, strain HRR25, hits give low values): 0.791
- normalized growth (locus YPL209C, strain IPL1, hits give low values): 0.98
- normalized growth (locus YPL256C, strain CLN2, hits give low values): 0.642 (active)
- normalized growth (locus YPR025C, strain CCL1, hits give low values): 0.982
- normalized growth (locus YPR106W, strain ISR1, hits give low values): 0.988
- normalized growth (locus YPR111W, strain DBF20, hits give low values): 0.984
- normalized growth (strain NNK1, hits give low values): 0.999
- normalized growth (strain TSCII, hits give low values): 0.969
